Measured values from the supplement of paper PMC10981050.
Values joined by “and” are separate entries in the source; they are usually repeats but may differ in a detail not shown here. Identical values can stand only once. Counter-ions that a name gives are not always drawn.

Legend:
Test in all cases: cell viability relative to vehicle control; higher = less cytotoxic
Settings in all cases: 10 µM
[1] = test system: K562
Outline: (§1)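 CRISPR-edited SRSF2 P95 mutant and isogenic wild-type clones of four leukaemia lines were screened against Selleck bioactive, kinase and epigenetic probe libraries, with identity-inconsistent compounds removed. Compounds were acoustically dispensed into 384-well plates at a single 10 µM dose, with 2000 cells in 50 µL medium per well. After 48 h, supernatant was removed and CellTiter-Glo luminescence was read. Viability was expressed as percent of the on-plate DMSO vehicle control, analysed in Genedata Screener.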

[2] = test system: MARIMO
Outline: as §1

[3] = test system: MOLM14
Outline: as §1

[4] = test system: OCI-AML2
Outline: as §1

Row | SMILES | cell viability ([1]; SRSF2 genotype: SRSF2 P95H/wt) | cell viability ([1]; SRSF2 genotype: SRSF2 wt/wt) [%] | cell viability ([2]; SRSF2 genotype: SRSF2 P95H/wt) [%] | cell viability ([2]; SRSF2 genotype: SRSF2 wt/wt) [%] | cell viability ([3]; SRSF2 genotype: SRSF2 P95H/wt) [%] | cell viability ([3]; SRSF2 genotype: SRSF2 wt/wt) [%] | cell viability ([4]; SRSF2 genotype: P95H/wt) [%] | cell viability ([4]; SRSF2 genotype: wt/wt) [%]
1 | CC(C)C(=O)OCC(=O)[C@@]12O[C@H](C3CCCCC3)O[C@@H]1C[C@H]1[C@@H]3CCC4=CC(=O)C=C[C@]4(C)[C@H]3[C@@H](O)C[C@@]12C [Ciclesonide] | 57% and 55.7% | 62.1 | 63.6 | 68.9 | 41.4 | 41.6 | 25.5 | 59.6
2 | C=CC(=O)Nc1cc(Nc2nccc(-n3cc(CN(C)C)c(-c4ccccc4)n3)n2)c(OC)cc1N1CCOCC1 | 85.6% and 94.6% | 84.8 | 76.5 | 80.2 | 74.2 | 75.5 | 63.9 | 63.3
3 | Cc1nc2n(c(=O)c1CCN1CCC(c3noc4cc(F)ccc34)CC1)CCCC2 [Risperidone (Risperdal)] | 93.6% and 101% | 93.5 | 94 | 99.2 | 100 | 98.2 | 98.8 | 99
4 | O=C1CC[C@@H](C(=O)N2CSC[C@H]2C(=O)O)N1 [Pidotimod] | 99.7% and 104% | 101 | 104 | 99.1 | 104 | 104 | 114 | 104
5 | CC(=O)N1CCC(Nc2cc(C(=O)NC[C@H](O)CN3CCc4ccccc4C3)ncn2)CC1 | 91.8% and 96.6% | 90.9 | 88.8 | 103 | 87.6 | 94.5 | 78.3 | 85.2
6 | CCn1c(=O)c(-c2cc[nH]n2)cc2c(C)nc(N)nc21 | 54.4% and 68.5% | 65.7 | 43.5 | 35.6 | 29.2 | 26.4 | 13.8 | 20.5
7 | C[C@H](NC(=O)c1c(N)nn2cccnc12)c1cc2cccc(C#Cc3cnn(C)c3)c2c(=O)n1-c1ccccc1 | 88.3% and 88.5% | 94.3 | 71 | 63.4 | 54.3 | 57.1 | 32.2 | 41.6
8 | O=c1[nH]c(=O)n([C@H]2C[C@H](O)[C@@H](CO)O2)cc1F [Floxuridine] | 54.2% and 46.3% | 30.1 | 86.5 | 96.5 | 48 | 14.9 | 30.9 | 48.8
9 | COC(=O)C1=C(C#N)NC(C)=C(C(=O)OC(C)C)C1c1cccc([N+](=O)[O-])c1 (stereo not drawn) [Nilvadipine (ARC029)] | 81.2% and 85.3% | 80.7 | 76 | 79.7 | 80.9 | 84.7 | 103 | 97.2
10 | COc1cc(N2CCN(C)CC2)ccc1Nc1ncc2c(n1)N(C)c1ccccc1C(=O)N2 | 83.4% and 82.7% | 78.9 | 97.7 | 90.1 | 78.1 | 91.3 | 83.3 | 73.2
11 | Cc1nc(N)sc1-c1ccnc(Nc2ccc(N3CCOCC3)cc2)n1 | 59.9% and 67.6% | 64.5 | 40.8 | 44.3 | 5.52 | 4.7 | 9.4 | 13.7
12 | OC1COC(O)C(O)C1O (stereo not drawn) [L(+)-Arabinose] | 102% and 92.9% | 96.7 | 108 | 112 | 95.5 | 101 | 87.3 | 113
13 | CC(C)Oc1ccc(-c2cnc3c(-c4ccnc5ccccc45)cnn3c2)cc1 | 86.4% and 88.6% | 84.7 | 86.1 | 98 | 84.6 | 90.4 | 82.2 | 78.1
14 | CC(C)(C)NC(=O)c1cncn1C1CCN(c2ccc(-c3nnc(C(F)(F)F)o3)cn2)CC1 | 69% and 57.2% | 63.8 | 53.1 | 64.5 | 56.7 | 45.7 | 8.34 | 20.6
15 | COc1cc(/C=C/C(=O)O)ccc1O [Fumalic acid (Ferulic acid)] | 98.4% and 103% | 100 | 92.1 | 105 | 103 | 101 | 92.9 | 105
16 | NC(=O)[C@@H]1CCCN1C(=O)[C@H](Cc1c[nH]cn1)NC(=O)[C@@H]1CCC(=O)N1 [Protirelin] | 99.8% and 93.1% | 104 | 99.2 | 108 | 101 | 100 | 102 | 100
17 | CCCCC(=O)N(Cc1ccc(-c2ccccc2-c2nnn[nH]2)cc1)[C@H](C(=O)O)C(C)C [Valsartan (Diovan)] | 102% and 98.1% | 105 | 102 | 112 | 104 | 106 | 101 | 112
18 | Nc1[nH]cnc2ncnc1-2 [Adenine sulfate] | 108% and 94.6% | 99.3 | 94.7 | 103 | 93.5 | 99.7 | 102 | 112
19 | N[C@@H](Cc1cc(I)c(O)c(I)c1)C(=O)O [3,5-Diiodotyrosine Dihydrate] | 94.2% and 94.5% | 97.4 | 97 | 102 | 96.6 | 99.9 | 100 | 102
20 | Cc1cn([C@H]2C[C@H](N=[N+]=[N-])[C@@H](CO)O2)c(=O)[nH]c1=O [Zidovudine (Retrovir)] | 96.5% and 101% | 101 | 102 | 113 | 95.5 | 105 | 101 | 105
21 | C=CC(C)(O)CCC=C(C)C (stereo not drawn) [Linalool] | 100% and 105% | 107 | 101 | 105 | 103 | 104 | 109 | 97.4

Row | SMILES | cell viability ([1]; SRSF2 genotype: SRSF2 P95H/wt) | cell viability ([1]; SRSF2 genotype: SRSF2 wt/wt) [%] | cell viability ([2]; SRSF2 genotype: SRSF2 P95H/wt) [%] | cell viability ([2]; SRSF2 genotype: SRSF2 wt/wt) [%] | cell viability ([3]; SRSF2 genotype: SRSF2 P95H/wt) [%] | cell viability ([3]; SRSF2 genotype: SRSF2 wt/wt) [%] | cell viability ([4]; SRSF2 genotype: P95H/wt) [%] | cell viability ([4]; SRSF2 genotype: wt/wt) [%]
22 | O=C(Nc1ccc(S(=O)(=O)Nc2ccccc2Cl)c(Cl)c1)c1ccccn1 | 98.1% and 99% | 99.7 | 95.6 | 101 | 97.6 | 98.3 | 103 | 104
23 | O=C(/C=C/C=C/c1ccc2c(c1)OCO2)N1CCCCC1 [Piperine (1-Piperoylpiperidine)] | 105% and 94.8% | 89.7 | 92.7 | 100 | 106 | 100 | 85.6 | 97.3
24 | COc1cc2c(cc1OC)[C@@H]1Cc3ccc(OC)c(OC)c3CN1CC2 [Tetrahydropalmatine hydrochloride] | 89.6% and 96.5% | 95.6 | 91.4 | 93.7 | 93.4 | 101 | 103 | 83.9
25 | COc1cc(NC(=O)c2ccccn2)ccc1Cl | 85.2% and 86.2% | 94.1 | 87.1 | 92.4 | 99 | 95.3 | 88.4 | 80
26 | CCOc1nc2cccc(C(=O)OC(C)OC(=O)OC3CCCCC3)c2n1Cc1ccc(-c2ccccc2-c2nn[nH]n2)cc1 (stereo not drawn) [Candesartan cilexetil (Atacand)] | 95.6% and 97.9% | 75.5 | 98.8 | 106 | 62.2 | 87.1 | 90 | 72.1
27 | O=C(O)CSc1nnc(Br)n1-c1ccc(C2CC2)c2ccccc12 [Lesinurad] | 98.3% and 93.5% | 97.5 | 95.1 | 108 | 98.7 | 101 | 96.9 | 100
28 | Cc1[nH]c2ccccc2c1C1=C(NCCc2ccc(F)cc2)C(=O)N(C)C1=O | 97% and 105% | 102 | 94.9 | 100 | 99.4 | 105 | 100 | 89.8
29 | CCN(CCO)CCCOc1ccc2c(Nc3cc(CC(=O)Nc4cccc(F)c4)[nH]n3)ncnc2c1 [Barasertib (AZD1152-HQPA)] | 70.7% and 93.2% | 81 | 73.2 | 68.2 | 13.9 | 7.61 | 29.1 | 36.6
30 | CC1(C)S[C@@H]2[C@H](NC(=O)C(c3ccccc3)S(=O)(=O)O)C(=O)N2[C@H]1C(=O)O (stereo partly drawn) [Sulbenicillin Sodium] | 109% and 103% | 97.7 | 104 | 113 | 97.7 | 105 | 90.7 | 99.3
31 | CCc1cc2c(cc1N1CCC(N3CCOCC3)CC1)C(C)(C)c1[nH]c3cc(C#N)ccc3c1C2=O | 91.7% and 98.6% | 105 | 63.9 | 86.3 | 66.7 | 80.5 | 71.7 | 52.2
32 | C=C1CCC2C(C)(COC(=O)CCC(=O)O)C(OC(=O)CCC(=O)O)CCC2(C)C1C=CC1=CCOC1=O (stereo not drawn) [Dehydroandrographolide Succinate] | 114% and 108% | 111 | 101 | 101 | 109 | 107 | 106 | 105
33 | Cc1ccc(/C=C2/C(=O)C3(C)CCC2C3(C)C)cc1 (stereo not drawn) [4-Methylbenzylidene camphor] | 105% and 97.8% | 96.1 | 90 | 108 | 95.5 | 104 | 89.4 | 99.7
34 | CC[C@H]1OC(=O)[C@H](C)[C@@H](O[C@H]2C[C@@](C)(OC)[C@@H](O)[C@H](C)O2)[C@H](C)[C@@H](O[C@@H]2O[C@H](C)C[C@H](N(C)C)[C@H]2O)[C@](C)(O)C[C@@H](C)CN(C)[C@H](C)[C@@H](O)[C@]1(C)O [Azithromycin Dihydrate] | 86.8% and 80.4% | 82.7 | 86 | 83.7 | 86.8 | 93.3 | 77.9 | 88
35 | CC(C)=CCC/C(C)=C\CO [Nerol] | 109% and 104% | 104 | 110 | 114 | 106 | 107 | 103 | 109
36 | NC1=N[C@@](c2cccc(-c3cncnc3)c2)(c2ccnc(C(F)F)c2)c2cccc(F)c21 | 76.9% and 74.8% | 81.4 | 80.1 | 95.2 | 85.7 | 84.1 | 71.1 | 71.3
37 | c1cc(-c2cnn3cc(-c4ccc(N5CCNCC5)cc4)cnc23)c2cccnc2c1 | 0.29% and 0.31% | 0.27 | 0.3 | 0.3 | 0.26 | 0.32 | 0.24 | 0.25
38 | CO/N=C(\C(=O)N[C@@H]1C(=O)N2C(C(=O)O)=C(CSc3nnnn3C)CS[C@H]12)c1csc(N)n1 [Cefmenoxime hydrochloride] | 96.7% and 90.3% | 100 | 98.4 | 97.1 | 99.7 | 98.8 | 97.2 | 101
39 | Cc1ncc([N+](=O)[O-])n1CCO [Metronidazole (Flagyl)] | 105% and 104% | 109 | 107 | 109 | 104 | 103 | 106 | 111
40 | COC(=O)C1=CO[C@@H](O)[C@@H]2C(CO)=CC[C@H]12 [Genipin] | 94.8% and 97.4% | 95.1 | 71.1 | 85.7 | 78 | 90.4 | 26.4 | 41.1
41 | CCOc1cc([C@@H](CS(C)(=O)=O)N2C(=O)c3cccc(NC(C)=O)c3C2=O)ccc1OC | 102% and 98.7% | 94.5 | 99.5 | 92.5 | 98 | 94.9 | 90.1 | 94.7
